High-throughput results deposited in PubChem BioAssay by National Center for Advancing Translational Sciences (NCATS).
Rows were chosen to be rich in hits. Some 3.8% of all compounds tested hit in one or more screens of this group.
TGFb SMAD3 inh: blocks TGF-b signaling. actives 1.2% (n = 410,000). HepG2 CAGA-GFP TGF-b/SMAD3 reporter, GFP fluorescence, 18 h; TGF-beta stimulated, 500 pg/mL final. Potency, µM (titrated, usually from 46.1 µM), hits mostly inhibitors; note: nearly all actives have a fitted effect of over 65% in size
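Inhibition of TGF-beta-driven CAGA-GFP reporter expression in HEPG2 cells is measured by cellular GFP fluorescence after 18 h stimulation with 500 pg/mL recombinant TGF-beta in 1% FBS medium at 37 degrees C.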
S2 tox: cell viability loss in ATXN counter-screen; S2 cells (HEK-293 line with an ATXN2-luciferase reporter) viability, CellTiter-Fluor protease fluorescence, 24 h; Potency, µM (doses to about 56.7 µM), hits mostly cytotoxic; actives 0.49% (n = 400,000); AID 651635; note: nearly all actives have a fitted effect of over 40% in size
Nrf2 inh: Nrf2 pathway inhibition; A549 ARE-Fluc reporter, luciferase luminescence, 18-24 h; Potency, µM (highest dose often 46 µM), usual class: inhibitors; actives 2.1% (n = 360,000); note: nearly all actives have a fitted effect of over 60% in size
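A549 ARE_Fluc cells, 5000/well, 5% FBS OPTI-MEM; compounds in dose-response, 18-24 h at 37 °C/5% CO2; CellTiter-Fluor viability read (Ex 405/Em 525), then BugLite luciferase luminescence = Nrf2 activity.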
A549 viability: A549 cytotoxicity, counter-screen for Nrf2 inhibitors; A549 ARE-Fluc cells, CellTiter-Fluor viability, 18-24 h; Potency, µM (titrated, usually from 46 µM), usual class: inhibitors; actives 0.16% (n = 390,000); AID 504648
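Cytotoxicity counterscreen: CellTiter-Fluor fluorescence was measured in A549 ARE_Fluc cells after 18-24 h of compound exposure in a concentration series. The subsequent BugLite luminescent read reports ARE-luciferase activity.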
HepG2 viability: counter-screen for TGF-b inhibitors: cytotoxicity in HepG2 cells; actives 0.76% (n = 410,000); Potency, µM (top dose mostly 46.1 µM), most hits filed as cytotoxic; AID 588856; HepG2 CAGA-GFP viability, ATP luminescence, 18 h
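CellTiter-Glo luminescence gave cytotoxicity after 18 hours at 37 degrees C. The cells were HepG2 CAGA-GFP in 1% FBS DMEM, stimulated with 500 pg/mL TGF-beta after compound addition. %Activity was normalised to no-cell wells (complete cell-killing) and DMSO (no toxicity), and curves were fitted and classified.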
ATXN2 expr inh: ATXN2 expression inhibition; Potency, µM (doses to about 57 µM), most hits filed as inhibitors; HEK-293 ATXN2-luciferase reporter, luminescence, 24 h; actives 0.72% (n = 360,000); note: nearly all actives have a fitted effect of over 55% in size
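qHTS (up to 57 uM final) was run with 24 h compound exposure of reporter cells at 37 °C. Each well was multiplexed: SteadyGlo luminescence measured ATXN2-luciferase expression after a fluorogenic Gly-Phe-AFC viability readout (25 uM final).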
Hits are given with their value; [ ] = remark or other dose. Calls come from the whole dose curve; as a rule, active = well fitted curve in the direction sought with a large enough effect; inconclusive = small, poorly fitted or top-dose-only effect, or another doubt; inactive = no such curve, though single readings can be large; an effect the other way counts as inactive or inconclusive.

CCOc1ccc(NC(=O)Cn2c(=O)cc(C)c3c(C)nn(-c4cccc(Cl)c4C)c32)cc1 was read as TGFb SMAD3 inh inactive, S2 tox inactive, Nrf2 inh inactive, A549 viability inactive, HepG2 viability inactive and ATXN2 expr inh inactive.
`CC(=O)N1CCN(C(=O)CCCNC(=O)c2ccc(Cl)cc2)CC1` gave TGFb SMAD3 inh inactive, S2 tox inactive, Nrf2 inh inactive, A549 viability inactive, HepG2 viability inactive and ATXN2 expr inh inactive.
`CCN(CC)C(=O)C1=C(C)N(CCCOC)C(=O)C(CC(=O)NCCCN(C)C)C1` (stereo unspecified) gave TGFb SMAD3 inh inconclusive, S2 tox inactive, HepG2 viability inactive and ATXN2 expr inh inactive.
Screening CC(C)OCCCNC(=O)CSc1c2c(nc3ccc(Cl)cc13)CCCC2 returned TGFb SMAD3 inh 11.2µM, Nrf2 inh inactive, A549 viability inactive and HepG2 viability inactive.
Screening O=C(NCc1nc2ccccc2[nH]1)C1=C[C@H](c2ccc(C(F)(F)F)cc2)C[C@H](OCc2ccc(CO)cc2)O1 returned TGFb SMAD3 inh 11µM, S2 tox inconclusive, Nrf2 inh inactive, A549 viability inactive, HepG2 viability inactive and ATXN2 expr inh inconclusive.
NS(=O)(=O)c1ccc(CNS(=O)(=O)c2cccc3nonc23)cc1 was read as TGFb SMAD3 inh inactive, S2 tox inactive, Nrf2 inh inactive, A549 viability inactive, HepG2 viability 6.3µM and ATXN2 expr inh inactive.
For CCOc1cc(/C=N/Nc2cccc(C(=O)O)c2)ccc1OC(=O)c1ccccc1 the results were TGFb SMAD3 inh inactive, S2 tox inactive, Nrf2 inh inconclusive, A549 viability inactive, HepG2 viability inactive and ATXN2 expr inh 14µM.
`O=[N+]([O-])c1ccc(N2CCN(c3ccc(O)cc3)CC2)cn1` gave TGFb SMAD3 inh inactive, S2 tox inactive, Nrf2 inh 20.6µM, A549 viability inactive, HepG2 viability inactive and ATXN2 expr inh inactive.
For Oc1ccc(CN2CCCCC2)c2cccnc12 the results were TGFb SMAD3 inh 3.2µM, S2 tox 13µM, Nrf2 inh inconclusive, A549 viability inconclusive, HepG2 viability inactive and ATXN2 expr inh 20µM.
`COc1ccc2[nH]cc(/C=C/c3cc[n+](C)cc3)c2c1` gave TGFb SMAD3 inh inactive, S2 tox inconclusive, Nrf2 inh 10µM, A549 viability inconclusive and HepG2 viability inactive.
Cc1cccc(C(=O)Nc2ccccc2C(=O)NCc2ccco2)c1 was read as TGFb SMAD3 inh inactive, S2 tox inactive, Nrf2 inh inactive, A549 viability inactive, HepG2 viability inactive and ATXN2 expr inh inactive.
Cc1nn(-c2ccccc2)c2sc(C(=O)Nc3cccc(Cl)c3)cc12 was read as TGFb SMAD3 inh inconclusive, S2 tox inactive, Nrf2 inh inconclusive, A549 viability inactive, HepG2 viability inactive and ATXN2 expr inh inconclusive.
C[C@H](NC(=O)N1CCn2c1nc1ccccc12)C(=O)NCc1ccc2c(c1)OCO2 was read as TGFb SMAD3 inh inactive, S2 tox inactive, Nrf2 inh inactive, A549 viability inactive, HepG2 viability inactive and ATXN2 expr inh inactive.
Oc1ccc(CN2CCc3ccccc3C2)c2cccnc12 was read as TGFb SMAD3 inh inconclusive, Nrf2 inh 5.8µM, HepG2 viability inactive and ATXN2 expr inh inconclusive.
COc1cc(/C=N/N=C(\N)c2nonc2N)cc(OC)c1O was read as TGFb SMAD3 inh inactive, S2 tox inactive, Nrf2 inh inconclusive, A549 viability inactive, HepG2 viability inactive and ATXN2 expr inh inactive.
`COc1cccc(Oc2ccc(C(F)(F)F)cc2NC(=O)CN2C(=O)NC3(CCCC3)C2=O)c1` gave TGFb SMAD3 inh 18µM, S2 tox inconclusive, Nrf2 inh inactive, A549 viability inactive, HepG2 viability 13µM and ATXN2 expr inh inactive.
For Cc1ccc2c(c1)c1c(c(=O)n(-c3ccccc3)c(=O)n1CC(=O)NCCC1=CCCCC1)n2C the results were TGFb SMAD3 inh inactive, S2 tox inactive, Nrf2 inh inactive, A549 viability inactive, HepG2 viability inactive and ATXN2 expr inh inactive.
Screening CCNC(=O)c1nn(-c2ccccc2C)nc1CO returned TGFb SMAD3 inh inactive, Nrf2 inh inactive, A549 viability inactive and HepG2 viability inactive.
Screening CCOC(=O)c1c(C)[nH]c(C(=O)OCC(=O)NC(C)(C)C)c1C returned TGFb SMAD3 inh inactive, S2 tox inactive, Nrf2 inh 18µM, A549 viability inactive, HepG2 viability inactive and ATXN2 expr inh inactive.
`COCCCNCCCOc1ccc(Cl)cc1C(C)(C)C` gave TGFb SMAD3 inh inconclusive, S2 tox inconclusive, Nrf2 inh inactive, A549 viability inactive, HepG2 viability 16µM and ATXN2 expr inh inconclusive.
Screening O=C(Nc1ccc2oc(-c3cccnc3)nc2c1)c1ccc(-c2ccccc2)o1 returned TGFb SMAD3 inh inconclusive, Nrf2 inh 13µM, A549 viability inactive and HepG2 viability inactive.
For CC1CC(C)CN(C(=O)CCC(=O)Nc2nnc(C3CCCCC3)s2)C1 (stereo unspecified) the results were TGFb SMAD3 inh inactive, S2 tox inactive, Nrf2 inh inactive, A549 viability inactive, HepG2 viability inactive and ATXN2 expr inh inactive.
Screening CCc1cc2c(=O)c(-c3nc(C)cs3)c(CCCC(=O)O)oc2cc1O returned TGFb SMAD3 inh inactive, S2 tox inactive, Nrf2 inh inactive, A549 viability inactive, HepG2 viability inactive and ATXN2 expr inh inactive.
`CC(=O)Nc1ccc(N(C(=O)c2ccco2)C(C(=O)NC2CCCC2)c2ccncc2)cc1` (stereo unspecified) gave TGFb SMAD3 inh inactive, S2 tox inactive, Nrf2 inh inactive, A549 viability inactive, HepG2 viability inactive and ATXN2 expr inh inactive.
`CCC1=Nc2cc(C(=O)N3CCCCC3)ccc2Sc2ccc(C)cc21` gave TGFb SMAD3 inh inactive, S2 tox 32µM, Nrf2 inh inactive, A549 viability inactive, HepG2 viability inactive and ATXN2 expr inh inconclusive.
COc1cccc(CCNC(=O)c2ccc(Cn3c(SCc4ccccc4)nc4cccnc43)cc2)c1 was read as TGFb SMAD3 inh inconclusive, Nrf2 inh inconclusive, A549 viability inactive and HepG2 viability inactive.
